Source: PubChem BioAssay
“And” between values parts separate entries of the source, which are not always exact repeats. Equal entries are not always repeated. The source made the active and inactive calls.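 The calls were made as follows, unless noted: active = normalized viability below 100% at a tested concentration; inactive = the rest.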

Assays:
[1] = P. berghei load reduction in hepatocytes – cell-based, HepG2, luciferase luminescence, HepG2 viability, primary screen (AID 624349; in the data active = parasite load remaining mostly below about 12%, no sharp cut-off; inactive = mostly above about 10%;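 also: 100% = mean of DMSO negative control wells on the same plate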); details: P. berghei liver stage in HepG2, luciferase luminescence, concentration not given here; parasite load remaining: stronger effect = lower value; viability: measured here: HepG2 viability without parasites
[2] = Wnt pathway potentiators raising nuclear beta-catenin – imaging, WNT3A-conditioned medium, mouse C2C12, NPC library, primary screen (AID 1117326; in the data active = nuclear beta-catenin stimulation mostly above about 4.2%, no sharp cut-off; inactive = mostly below about 10%); details: stronger effect = higher value
[3] = stimulators of insulin release from INS-1E, primary screen, cell-based, 5 mM glucose, NPC library (AID 1117329;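 active = compound raises insulin release from rat beta cells at 5 mM glucose, no numeric limit stated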); details: rat INS-1E insulin secretion, at 10 µM, stronger effect = higher value
[4] = growth inhibition of GSK3B-pretreated HCT116 cells – cell-based, CellTiter-Glo, 0.2 to 20 µM (AID 1117336;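 active = compounds lowering colon cancer cell viability after pretreatment blocking the GSK3B kinase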); details: HCT116 viability after GSK3B inhibitor, at 20 µM, stronger effect = higher value
[5] = inhibition of endothelial tube formation, primary screen, imaging, VEGF stimulated, CD31 staining, tube area, NPC library (AID 1117340;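 active = compound that reduces growth-factor-driven endothelial tube area in a mixed cell culture, no cutoff stated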); details: VEGF-stimulated ADSC/ECFC co-culture, at 10 µM, stronger effect = higher value
[6] = GLP1 release stimulators, primary, NCI-H716, NPC library (AID 1117341;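 active = compound raises GLP1 secretion from the human gut endocrine cells, with no numeric limit stated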); details: NCI-H716 cells, at 10 µM, stronger effect = higher value
[7] = HCT116 colon cancer cell growth inhibition, primary screen, CellTiter-Glo luminescence, NPC library (AID 1117342;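 active = compounds that lower survival of HCT116 colon cancer cells in the luminescence readout, no numeric limit stated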); details: at 20 µM (top of the series)
[8] = reduced SW480 viability measured with CellTiter-Glo, NPC library, primary (AID 1117343;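 active = compounds that lower viability of the colon cancer cells in the luminescence readout, with no numeric limit stated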); details: CellTiter-Glo luminescence; at 20 µM (top of the series) unless noted
[9] = NPC library primary testing for decreased DLD-1 cell viability via CellTiter-Glo (AID 1117346;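 active = compounds that lower survival of DLD-1 colon cancer cells in the luminescence readout, no cutoff given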); details: DLD-1 viability, CellTiter-Glo luminescence; at 20 µM (top of the series)
[10] = EMT-state selective cytotoxicity in co-culture – imaging, PC-3E GFP, TEM4-18 mCherry, primary screen (AID 1345086;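 active = compounds killing one labelled cell type while sparing the other, by normalised counts and ratio limits, not self-fluorescent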;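 as to all read-outs here: cells exposed to compound for 72 h before imaging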;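 as to red/green cell ratio (normalised): normalised mesenchymal count divided by normalised epithelial count so high means epithelial killing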); details: PC-3E GFP / TEM4-18 mCherry co-culture, imaging cell counts, at 1 µM; for red/green cell ratio (normalised): actives lie on both sides, counts scaled to control wells, 1 = unselective
[11] = viability loss with induced miR-34 in A549 – imaging, A549 dox-inducible miR-34, nuclei and caspase counts, primary screen (AID 1347080;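 active = compounds whose cell count with miR-34 switched on is under 0.7 times the count with it off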); details: A549 miR-34 inducible, Hoechst nuclei count, 48 h
[12] = MELAS cybrid and Rieske KO viability enhancers – cell-based, MELAS cybrids, Rieske KO mouse fibroblasts, CellTiter-Glo, primary screen (AID 1508586;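 active = mean z-score across replicates of 1.96 or higher in either the MELAS or the Rieske mutant cell line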;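 also: z relative to plate mean and SD of compound and empty wells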); details: low glucose
[13] = drug combination growth inhibition, ovarian cancer – cell-based, oncology-focused library, rucaparib conditional, profiling panel (AID 1508598); details: patient-derived ovarian cancer cells, CellTiter-Glo viability, 144 h, stronger effect = lower value
[14] = compounds altering viability of human ES cells (AID 493140; call rule not given here;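 also: cells exposed to compounds for four days before counting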); details: human embryonic stem cell survival screen; stronger effect = higher value
[15] = target: NAD(+) hydrolase SARM1 (Homo sapiens) (UniProt Q6SZW1); experiment: blocking NAD cleavage by SARM1 SAM-TIR – cell lysate, NAD-Glo luminescence (AID 1508614;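 active = compound whose remaining NAD level is above about 45 nM, limit read from the data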;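 also: higher remaining NAD means stronger inhibition of SARM1 NADase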); details: SAM-TIR HEK293T lysate NADase, at 1 µM, stronger effect = higher value
[16] = measured here: epithelial PC-3E GFP cell survival
[17] = measured here: mesenchymal TEM4-18 mCherry cell survival
[18] = stronger effect = lower value, cell number ratio, induced over uninduced
[19] = measured here: relative caspase fold change +Dox/-Dox
[20] = measured here: total cells with miR-34 induction, stronger effect = lower value
[21] = measured here: total cells without miR-34 induction
[22] = MELAS cybrid survival, CellTiter-Glo 48 h, stronger effect = higher value
[23] = Rieske KO mouse fibroblast survival, CellTiter-Glo 72 h

NAD(+) hydrolase SARM1 (Homo sapiens), sequence (Q6SZW1 whole entry, looked up): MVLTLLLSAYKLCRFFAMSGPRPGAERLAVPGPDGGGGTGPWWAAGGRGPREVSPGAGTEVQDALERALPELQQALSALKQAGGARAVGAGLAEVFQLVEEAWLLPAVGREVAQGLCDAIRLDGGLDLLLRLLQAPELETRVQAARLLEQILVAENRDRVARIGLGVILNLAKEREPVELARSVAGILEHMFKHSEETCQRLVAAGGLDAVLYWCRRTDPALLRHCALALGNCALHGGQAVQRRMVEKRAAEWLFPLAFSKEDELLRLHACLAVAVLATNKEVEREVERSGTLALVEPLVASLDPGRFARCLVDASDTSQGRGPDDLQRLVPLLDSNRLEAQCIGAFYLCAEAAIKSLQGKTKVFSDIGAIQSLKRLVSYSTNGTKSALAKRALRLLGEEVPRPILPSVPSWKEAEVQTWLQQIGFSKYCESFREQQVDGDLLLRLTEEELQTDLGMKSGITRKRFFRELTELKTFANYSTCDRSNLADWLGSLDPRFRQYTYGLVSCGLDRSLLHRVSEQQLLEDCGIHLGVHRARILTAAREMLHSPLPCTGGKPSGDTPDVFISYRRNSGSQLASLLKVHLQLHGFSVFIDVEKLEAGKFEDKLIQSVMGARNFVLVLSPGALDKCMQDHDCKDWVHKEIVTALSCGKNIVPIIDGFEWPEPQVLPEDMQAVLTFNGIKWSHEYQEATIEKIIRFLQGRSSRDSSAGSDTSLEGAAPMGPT

CN(N=O)C(=O)N[C@@H]1[C@@H](O)[C@H](O)[C@@H](CO)O[C@@H]1O
97.3% and 74.3% and 97.4%: viability [1]
active: viability ([13]; at 0.00488 µM, OCI-P5x cells, with rucaparib 20 µM, 100% = cells with rucaparib alone) 97.2% | viability ([13]; at 0.313 µM, OCI-P5x cells, with rucaparib 20 µM, 100% = cells with rucaparib alone) 98.9% | viability ([13]; at 1.25 µM, OCI-C5x cells, with rucaparib 10 µM, 100% = cells with rucaparib alone) 97.9% | viability ([13]; at 1.25 µM, OCI-P5x cells, with rucaparib 20 µM, 100% = cells with rucaparib alone) 87.8% | viability ([13]; at 5 µM, OCI-P5x cells, with rucaparib 20 µM, 100% = cells with rucaparib alone) 87.3% | viability ([13]; at 5 µM, OCI-P5x cells, without rucaparib) 98.1%
1.24 and 1.12: fold change [11, 19]
inactive: parasite load remaining [1] 90.3% and 138% and 42.6% | nuclear beta-catenin stimulation ([2]; at 10 µM) 0.9% | insulin secretion stimulation [3] 0.5% | viability decrease [4] -5.6% | tube area decrease [5] 10.3% | GLP1 secretion stimulation [6] 0.8% | inhibition of viability [7] -6.13% | viability decrease (inhibition) [8] 42% | viability decrease (inhibition) [9] -37.7% | red/green cell ratio (normalised) [10] 1.14 | fold change [11, 18] 0.837 and 0.877 | z-score [12, 22] 0.426 | viability ([13]; at 0.000305 µM, OCI-C5x cells, with rucaparib 10 µM, 100% = cells with rucaparib alone) 107% | viability ([13]; at 0.000305 µM, OCI-C5x cells, without rucaparib) 111% | viability ([13]; at 0.000305 µM, OCI-P5x cells, with rucaparib 20 µM, 100% = cells with rucaparib alone) 108% | viability ([13]; at 0.000305 µM, OCI-P5x cells, without rucaparib) 121% | viability ([13]; at 0.00122 µM, OCI-C5x cells, with rucaparib 10 µM, 100% = cells with rucaparib alone) 110% | viability ([13]; at 0.00122 µM, OCI-C5x cells, without rucaparib) 114% | viability ([13]; at 0.00122 µM, OCI-P5x cells, with rucaparib 20 µM, 100% = cells with rucaparib alone) 101% | viability ([13]; at 0.00122 µM, OCI-P5x cells, without rucaparib) 115% | viability ([13]; at 0.00488 µM, OCI-C5x cells, with rucaparib 10 µM, 100% = cells with rucaparib alone) 102% | viability ([13]; at 0.00488 µM, OCI-C5x cells, without rucaparib) 121% | viability ([13]; at 0.00488 µM, OCI-P5x cells, without rucaparib) 113% | viability ([13]; at 0.0195 µM, OCI-C5x cells, with rucaparib 10 µM, 100% = cells with rucaparib alone) 111% | viability ([13]; at 0.0195 µM, OCI-C5x cells, without rucaparib) 114% | viability ([13]; at 0.0195 µM, OCI-P5x cells, with rucaparib 20 µM, 100% = cells with rucaparib alone) 100% | viability ([13]; at 0.0195 µM, OCI-P5x cells, without rucaparib) 116% | viability ([13]; at 0.0781 µM, OCI-C5x cells, with rucaparib 10 µM, 100% = cells with rucaparib alone) 106% | viability ([13]; at 0.0781 µM, OCI-C5x cells, without rucaparib) 122% | viability ([13]; at 0.0781 µM, OCI-P5x cells, with rucaparib 20 µM, 100% = cells with rucaparib alone) 104% | viability ([13]; at 0.0781 µM, OCI-P5x cells, without rucaparib) 112% | viability ([13]; at 0.313 µM, OCI-C5x cells, with rucaparib 10 µM, 100% = cells with rucaparib alone) 106% | viability ([13]; at 0.313 µM, OCI-C5x cells, without rucaparib) 126% | viability ([13]; at 0.313 µM, OCI-P5x cells, without rucaparib) 113% | viability ([13]; at 1.25 µM, OCI-C5x cells, without rucaparib) 109% | viability ([13]; at 1.25 µM, OCI-P5x cells, without rucaparib) 105% | viability ([13]; at 5 µM, OCI-C5x cells, with rucaparib 10 µM, 100% = cells with rucaparib alone) 103% | viability ([13]; at 5 µM, OCI-C5x cells, without rucaparib) 101%
2.9%: nuclear beta-catenin stimulation ([2]; stimulation, at 2 µM)
10200 and 12600: cell count [11, 21]
0.95: normalised cell number [10, 16]
1.08: normalised cell number [10, 17]
8550 and 11000: cell count [11, 20]
0.385: z-score [12, 23]

Clc1ccc(Cn2c(CN3CCCC3)nc3ccccc32)cc1
47.8% and 90.5%: viability [1]
1.28: normalised cell number [10, 16]
5510 and 8130: cell count [11, 20]
0.98: normalised cell number [10, 17]
3%: nuclear beta-catenin stimulation ([2]; stimulation, at 2 µM)
4960 and 8840: cell count [11, 21]
inactive: survival [14] 21.8 | parasite load remaining [1] 30.7% and 102% | nuclear beta-catenin stimulation ([2]; at 10 µM) 3.1% | insulin secretion stimulation [3] 4.9% | viability decrease [4] -123% | tube area decrease [5] 14.2% | GLP1 secretion stimulation [6] 6.1% | inhibition of viability [7] 34% | viability decrease (inhibition) [9] 19.7% | red/green cell ratio (normalised) [10] 0.77 | fold change [11, 18] 1.11 and 0.92 | z-score [12, 22] 0.821 | remaining NAD [15] 10 nM
2.1 and 1.3: fold change [11, 19]
0.481: z-score [12, 23]
active: viability decrease (inhibition) [8] 61.5%
